Experimental findings from PubChem BioAssay (EPA / NIEHS) are described below.

Calls of active or inactive are those of the source. The calls were made as follows: active = hit-call score of the fitted dose curve at least 0.9, where 1 is the maximum; inactive = score below 0.9.

A short description of the first assay: CCTE_Shafer_MEA_dev_network_spike_peak: CCTE's Neural Network Formation Assay for Mean Number of Electrodes in Network Spike, Shafer Lab (AID 2284049).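 As to AC50: fitted for loss of signal meaning fewer electrodes in network spikes than DMSO.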 The gist of the method: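 Rat cortical primary culture, 1.5 x 10^5 cells/well, 48-well MEA (16 electrodes/well). Dosing day 0 through DIV 12, full media/compound exchange DIV 5, 9. AxIS adaptive spike detection; AUC over days 5/7/9/12; loss-of-signal vs DMSO.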
For orientation: AC50 means the concentration at which the activity in the assay is half-maximal. Take `CC1(C)[C@H](C=C(Cl)Cl)[C@@H]1C(=O)O[C@@H](C#N)c1cccc(Oc2ccccc2)c1`: the half-maximal activity concentration (AC50) was 8440 nM (active).

On to `[CH3][Hg][Cl]`, for which the half-maximal activity concentration (AC50) was 356 nM (active).

Regarding `c1ccc2c(c1)cc1ccc3cccc4ccc2c1c34`, the call was inactive.

The nature of the next assay: CCTE_Shafer_MEA_dev_spike_duration_mean: CCTE's Neural Network Formation Assay for Mean Spike Duration, Shafer Lab (AID 2284051).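 Also: mean network spike duration pooled as area under curve over DIV 5 to 12 recordings.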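 As to AC50: potency for a decrease in mean network spike duration versus DMSO.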 The gist of the method: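 Primary rat cortical neurons on 16-electrode MEA wells (PEI-coated, laminin in plating drop), exposed from plating through DIV 12 with compound renewed at DIV 5 and 9. Mean network-spike duration recorded DIV 5, 7, 9, 12; trapezoidal AUC across days, DMSO baseline.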
In the case of `CC1(C)[C@H](C=C(Cl)Cl)[C@@H]1C(=O)O[C@@H](C#N)c1cccc(Oc2ccccc2)c1`, the half-maximal activity concentration (AC50) is 4920 nM (active).

Turning to `[CH3][Hg][Cl]`, the AC50 is 275 nM (active).

`c1ccc2c(c1)cc1ccc3cccc4ccc2c1c34`: the compound was called inactive.

A further assay in a line: CCTE_Shafer_MEA_dev_network_spike_duration_std: CCTE's Neural Network Formation Assay for Standard Deviation of Network Spike Duration, Shafer Lab (AID 2284052).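 Also: area under curve of spike duration SD across recording days 5 to 12; hits are decreases in network spike duration SD versus DMSO vehicle.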 Put shortly:
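Primary rat cortical neurons on PEI-coated 16-electrode MEA wells, exposed from plating day 0 through day 12 with compound renewed at DIV 5 and 9. Network spike duration SD recorded on days 5, 7, 9, 12, collapsed as trapezoidal AUC; loss-of-signal fit versus DMSO.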
For the compound `CC1(C)[C@H](C=C(Cl)Cl)[C@@H]1C(=O)O[C@@H](C#N)c1cccc(Oc2ccccc2)c1`, the AC50 is 4600 nM (active).

Regarding `[CH3][Hg][Cl]`, the concentration at half-maximal activity (AC50) was 164 nM (active).

`c1ccc2c(c1)cc1ccc3cccc4ccc2c1c34`: the outcome was inactive.

A further assay in a line: CCTE_Shafer_MEA_dev_per_network_spike_spike_number_mean: CCTE's Neural Network Formation Assay for Mean Number of Spikes in a Network Spike, Shafer Lab (AID 2284053).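 As to AC50: fitted as decrease in spikes per network spike relative to DMSO.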 Put shortly: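 Primary rat cortical neurons on 48-well, 16-electrode MEA plates were exposed from plating to DIV 12, with dosing renewed on DIV 5 and 9. Spikes per network spike (0.05 s peak window) were recorded on DIV 5, 7, 9 and 12 and collapsed as trapezoidal AUC versus DMSO.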
As to `CC1(C)[C@H](C=C(Cl)Cl)[C@@H]1C(=O)O[C@@H](C#N)c1cccc(Oc2ccccc2)c1`, the AC50 is 5970 nM (active).

Regarding `[CH3][Hg][Cl]`, the half-maximal activity concentration (AC50) was 536 nM (active).

With `c1ccc2c(c1)cc1ccc3cccc4ccc2c1c34`, the compound was called inactive.

A short description of a further assay: CCTE_Shafer_MEA_dev_per_network_spike_spike_percent: CCTE's Neural Network Formation Assay for Percent of Spikes in a Network Spike, Shafer Lab (AID 2284054). Put shortly:
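Metric: fraction of spikes falling in a 0.05 s window at network-spike peaks. Recordings were made on days 5, 7, 9 and 12 and collapsed by trapezoidal AUC. Cultures were rat cortical neurons on MEA plates, dosed continuously from plating, re-dosed at media changes.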
Take `CC1(C)[C@H](C=C(Cl)Cl)[C@@H]1C(=O)O[C@@H](C#N)c1cccc(Oc2ccccc2)c1`: the AC50 was 15000 nM (active).

Consider `[CH3][Hg][Cl]`, for which the concentration at half-maximal activity (AC50) is 309 nM (active).

For `c1ccc2c(c1)cc1ccc3cccc4ccc2c1c34`, the compound was classed as inactive.

A short description of the next assay: CCTE_Shafer_MEA_dev_mutual_information_norm: CCTE's Neural Network Formation Assay for Mutual Information Normalization, Shafer Lab (AID 2284091).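 As to AC50: mutual information between electrodes summarised as area under curve across four recording days; potency is for a decrease in mutual information relative to DMSO.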 The gist of the method: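 Shared information across electrodes, tracked on days 5, 7, 9 and 12 of network development and collapsed as trapezoidal area under the curve. Rat cortical cultures were treated continuously from plating, with treatment renewed at feeds on DIV 5 and 9; DMSO baseline, negative-direction fit.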
On to `CC1(C)[C@H](C=C(Cl)Cl)[C@@H]1C(=O)O[C@@H](C#N)c1cccc(Oc2ccccc2)c1`, for which the AC50 was 2250 nM (active).

For the compound `[CH3][Hg][Cl]`, the AC50 was 134 nM (active).

`c1ccc2c(c1)cc1ccc3cccc4ccc2c1c34`: the result was inactive.
